# Data: PubChem BioAssay
# Some of the results follow.
# Target: Regulator of G-protein signaling 19 (Homo sapiens) (UniProt P49795)
# Experiment: modulators of RGS–Galpha-o binding, primary screen, biochemical, multiplexed beads, flow cytometry, RGS4/7/8/16/19 (AID 1504);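 also: fluorescently labeled Galpha-o bound to GDP with aluminium fluoride binding biotinylated RGS beads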
# Conditions: multiplexed bead flow cytometry, measured here: RGS19 interaction, at 10 µM
smiles,measurement,value
CC(C)N(CC#CCC1(O)c2ccccc2-c2ccccc21)C(C)C,RGS19–Galpha-o binding response,78.4%
